# CHX counter – Cycloheximide Counterscreen for Small Molecule Inhibitors of Shiga Toxin | 300,000 tested, 12% active | cell reporter, cycloheximide protein synthesis inhibition counterscreen | max response, %; in the data active means max response mostly above about 13%, no sharp cut-off; inactive means mostly below about 14%; further: read at 38.3 µM for the half of the compounds with a filed dose; 0% is about no effect
# RE007 growth inh – qHTS Assay for Inhibitors of the HIV-1 protein Vpr; S. pombe RE007 Vpr strain, BacTiter-Glo ATP luminescence, 24 h; 360,000 tested, 0.21% active; Potency, µM (highest dose often 92.2 µM), for inactives: at the highest dose activity change, negative = less growth, actives largely listed as inhibitors; active means well fitted falling curve with a large enough effect; further: potency means the concentration at half of the fitted maximal effect; on the % scale 0 is the no-effect control and ±100 the full control effect; nearly all actives have a fitted effect of over 50% in size
#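 Fission yeast strain RE007, carrying one chromosomally integrated HIV-1 vpr copy, was seeded at OD 0.01 in PMG+AL medium with 23 nL pinned compound. After 24 h at 30 °C and 99% humidity, viability was read by BacTiter-Glo luminescence.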
# Shiga toxin inh – A qHTS for Small Molecule Inhibitors of Shiga Toxin; Vero cells, Shiga toxin protein synthesis inhibition reporter; inhibition, % at 38.7 µM; 290,000 tested, 9.2% active; AID 2315, 2010; in the data active means inhibition mostly above about 28%, no sharp cut-off; inactive means mostly below about 43%; further: 0% is about no effect
# LmPK inh – qHTS Assay for Inhibitors of Leishmania Mexicana Pyruvate Kinase (LmPK); purified LmPK, Kinase-Glo ATP luminescence, 1 h; 290,000 tested, 0.37% active; AID 1721, 2009; Potency, µM (titrated, usually from 57.5 µM), for the others: top-dose activity change, negative = inhibition, hits mostly inhibitors; further: potency means the concentration at half of the fitted maximal effect; on the % scale 0 is the no-effect control and ±100 the full control effect
#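 Pyruvate kinase activity monitored as ATP production (luciferase luminescence). Conditions: 0.1 nM enzyme, 0.5 mM PEP, 0.1 mM ADP, 1 h, RT; normalized against uninhibited and no-enzyme wells.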
# TbPYK inhibitor – qHTS of Trypanosoma Brucei Inhibitors; AID 624173, 2012; TbPYK enzyme, Kinase-Glo Plus ATP luminescence, 45 min; pyruvate kinase (Trypanosoma brucei), Q57TT1; Potency, µM (series often up to 76.8 µM), without a hit: top-dose activity, negative = inhibition, actives largely listed as inhibitors; 410,000 tested, 0.12% active; further: potency means the concentration at half of the fitted maximal effect; on the % scale 0 is the no-effect control and ±100 the full control effect; nearly all actives have a fitted effect of over 50% in size
#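 Readout: single end-point luminescence (Kinase-Glo Plus, 10 min). Reaction conditions were TbPYK/substrate plus 130 uM ADP, 45 min at RT, pH 7.2 TEA buffer. No-enzyme wells served as controls, and data were normalized before concentration-response fitting.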
# FBPA Giardia inh – qHTS Assay for Inhibitors of Fructose-1,6-bisphosphate Aldolase from Giardia Lamblia | purified Giardia FBPA | Potency, µM (series often up to 59.6 µM), inactives show at the highest dose activity, negative = inhibition, hits mostly inhibitors | 290,000 tested, 0.71% active | AID 2451, 2010; further: potency means the concentration at half of the fitted maximal effect; on the % scale 0 is the no-effect control and ±100 the full control effect; nearly all actives have a fitted effect of over 55% in size
# Target sequence (A8B2U2 whole entry, looked up): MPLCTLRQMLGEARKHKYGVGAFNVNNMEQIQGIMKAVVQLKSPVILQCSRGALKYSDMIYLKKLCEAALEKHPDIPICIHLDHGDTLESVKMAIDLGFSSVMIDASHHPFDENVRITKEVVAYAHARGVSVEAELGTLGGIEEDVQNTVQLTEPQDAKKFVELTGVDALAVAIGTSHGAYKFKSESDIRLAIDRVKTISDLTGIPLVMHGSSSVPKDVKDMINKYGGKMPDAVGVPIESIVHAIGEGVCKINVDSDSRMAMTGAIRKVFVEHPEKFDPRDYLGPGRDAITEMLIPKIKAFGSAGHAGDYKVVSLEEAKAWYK
#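 Giardia FBPA (40 nM reagent) was preincubated 10 min at RT with compound (up to 57.5 uM final), then substrate plus GAPDH/TPI/NAD/arsenate coupling system with diaphorase/resazurin was added; resorufin fluorescence (525/598 nm) was read after 20 min.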
# Starred values were filed as active, the others as inactive; u = inconclusive; x = not tested or not shown; [ ] = remark or other dose. The sample as a whole holds a higher share of hits than the screen did. Unless noted, the call rests on the fitted dose curve; in most records, active means well fitted curve in the direction sought with a large enough effect; inconclusive means small, poorly fitted or top-dose-only effect, or another doubt; inactive means no such curve, though single readings can be large; an effect the other way counts as inactive or inconclusive.
SMILES,CHX counter,RE007 growth inh,Shiga toxin inh,LmPK inh,TbPYK inhibitor,FBPA Giardia inh
O=C(CCn1c(=O)c2cccn2c2ccc(F)cc21)NCc1ccccc1F,x,x,x,x,-5%,x
CON(C)C(=O)Nc1ccc(Br)c(Cl)c1,27*,x,54*,x,x,-6%
Cc1c(N=Nc2c(-c3ccc([N+](=O)[O-])cc3)[nH]n(C(N)=S)c2=O)cccc1[N+](=O)[O-],10,10%,-9,2%,-5%,4%
O=C(Nc1nc2ccccc2s1)C1CCN(S(=O)(=O)c2cc([N+](=O)[O-])ccc2Cl)CC1,21*,-10%,50*,7%,-17%,-21%
COc1ccc(CCNC(=O)Cn2nc(C)n3c(cc4cc(F)ccc43)c2=O)cc1OC,x,x,x,x,4%,x
CNC(=O)C[C@@H](N)C(=O)N[C@@H](C(=O)N[C@@H]1C(=O)N2[C@@H]1SC(C)(C)[C@@H]2C(=O)O)c1ccc(O)cc1,x,x,x,x,-5%,x
COc1cccc(CNC(=O)N2CCc3c(sc4c3CCCC4)C2c2ccc(F)cc2)c1 (stereo not drawn),x,x,x,x,1%,x
O=C(Nc1cccc(F)c1)c1ccc2c(c1)OCCO2,43*,-6%,87*,-10%,-5%,0%
FC(F)(F)c1cccc(-c2noc(CN3CCOCC3)n2)c1,15,-8%,8,1%,-2%,10%
Cc1nc2scc(-c3ccccc3)c2c(=O)o1,-6,-3%,-21,-2%,-1%,7%
CC(=O)C1CCCN(C(=O)c2ccc3oc(CCc4ccccc4)nc3c2)C1 (stereo not drawn),36*,-9%,89*,-2%,7%,17%
Cc1ccc(C(=O)NC(=S)N2CCN(c3cc(C)ccc3C)CC2)cc1,38*,6%,49*,-3%,1%,x
NNC(=O)c1cccc(COc2cccc(Br)c2)c1,32*,0%,74*,4%,-7%,-9%
CN1/C(=C\C(=O)c2cccnc2)Sc2ccccc21,42*,1%,93*,-28%,0%,-28%
COc1ccc(CNC(=O)Cn2c(=O)oc3cc(S(=O)(=O)NCc4ccccc4)ccc32)cc1,x,x,x,x,-1%[15.4 µM],x
Cn1c2ccccc2c2cc([N+](=O)[O-])ccc21,-2,1%,26,3%,-2%,-3%
O=C(CCNC(=O)c1ccc(Br)cc1)Nc1nccs1,19*,-9%,22,-7%,-4%,2%
CCC(C)NC(=O)COCc1cc(-c2ccc3c(c2)OCO3)on1 (stereo not drawn),1,-12%,23,1%,0%,0%
O=C(Nc1ccccc1)c1cnc2ccccc2n1,40*,0%,60*,-9%,-3%,3%
CCCC(=O)Nc1sc(C)c(-c2ccc(OC)cc2)c1C#N,-4,17%,6,-3%,3%,8%
O=C(Oc1ccc(-c2cn3c(n2)SCC3)cc1)c1ccccc1,12*,-6%,11,-4%,-18%,3%
Cn1ncc(Cl)c1C(=O)N/N=C/c1ccccn1,20*,-10%,32,-4%,6%,u
Cc1ccc(Cn2cccc2/C=N/NC(=S)Nc2ccc(C)cc2)cc1,9,8%,9,4%,-3%,6%
O=C(c1cnn(-c2cccc(F)c2)c1)c1ccccc1O,24*,-22%,100*,0%,0%,13%
O=C(c1cc2c(=O)n3ccccc3nc2s1)N1CCOCC1,22*,-15%,39*,-11%,2%,2%
Cc1ccc(OCc2nc(-c3ccc(C(=O)N4CCN(c5cc(Cl)ccc5C)CC4)cc3)oc2C)cc1,x,x,x,x,-9%,x
COc1ccc2nc(NC(=O)CSC3=NCCS3)sc2c1,32*,-8%,55,5%,-2%,1%
Cc1noc(C)c1-c1nc(CSc2ccccc2)no1,21*,5%,29,3%,0%,5%

# High-throughput results as filed in PubChem.
